Test results as given in PubChem BioAssay (NCI).
The panel holds about 83,000 compounds, 20% with a hit somewhere; the sample as a whole holds those more often.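 Results are percent growth after 48 hours of single-concentration exposure. 100 means growth as in untreated cells, lower positive values show inhibition; negative values down to -100 show cell death.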 Calls of active or inactive are those of the source. How the source made its calls: active means growth percent below 10; inactive means the rest.

Each molecule was assayed on MDA-MB-468 breast (assay: NCI-60 one-dose screen, 48 h (100 = growth as untreated, 0 = no growth, -100 = all killed)). Conditions: 10 µM unless noted.

Row | Compound | growth
1 | COc1cc(C(=O)c2c(-c3ccccc3)oc3ccccc23)cc(OC)c1O | 0.857% (active)
2 | N#C/C(=C\C=C\c1ccc(-c2cc(Cl)ccc2Cl)o1)c1nc2ccccc2s1 | 109% (inactive)
3 | Cc1ccc(C(=O)NCCNc2nccc(-c3c(-c4cccc(F)c4)nc4sccn34)n2)cc1 | 38.7% (inactive)
4 | CCc1cccc(CC)c1NC(=O)c1sc2nc3c(cc2c1N)CCCC3 | 79.3% (inactive)
5 | CC(C)(C#N)c1cc(C(=O)Nc2cc(Nc3ncccc3-c3ncnc4nc[nH]c34)ccc2F)cc(C(F)(F)F)c1 | 90.2% (inactive)
6 | O=C(O)c1ccc(Br)nc1 | 88.6% (inactive)
7 | CC(C)(C)n1cc(-c2ccnc(NCCCNS(=O)(=O)c3ccccc3)c2)c(-c2cccc(O)c2)n1 | 9.54% (active)
8 | O=CN1CCCCC1 | 95.6% (inactive)
9 | CCOC(=O)C(CC(c1ccccc1)N1CCCCC1)[N+](=O)[O-] (stereo not drawn) | 49.7% (inactive)
10 | O=C1Cc2ccccc2C(=O)N1 | 45.8% (inactive)
11 | Fc1ccccc1-c1cnn2cc(-c3ccccc3)cnc12 | 124% (inactive)
12 | CC(C)CC(=O)C(CCc1ccccn1)C(C)C (stereo not drawn) | 109% (inactive)
13 | COc1cc(NS(C)(=O)=O)ccc1Nc1c2ccccc2nc2c(C)cccc12 | -14.3% (active)
14 | CC(=O)Nc1nc(N)nc(NC(C)=O)c1N=O | 118% (inactive)
15 | O=S(=O)(CC(O)(c1ccccc1)c1ccccc1)CC(O)(c1ccccc1)c1ccccc1 | 77.4% (inactive)
16 | CCc1cc(C)cc(O)c1 | 94.7% (inactive)
17 | O=c1[nH]cc(Cl)cc1O | 108% (inactive)
18 | Cc1ccc(S(=O)(=O)N(CCC(=O)O)c2ccccc2)cc1 | 113% (inactive)
19 | c1ccc(CO[C@H]2CO[C@H]3[C@@H]2OC[C@@H]3Oc2ccc(Nc3ncnc4ccsc34)cc2)cc1 | 51.5% (inactive)
20 | COc1cc(C(=O)/C=C/c2c(-c3ccc(F)cc3)nc3sc(C)cn23)cc(OC)c1OC | 14.1% (inactive)
21 | CNC(=O)c1c(NC(=O)c2ccc(F)cc2F)sc2c1CCC(=O)C2 | -15.5% (active)
22 | O=[N+]([O-])c1ccc(N/N=C/c2cccc3ccccc23)nc1 | 77.2% (inactive)
23 | N#Cc1ccc(NC(=O)c2sc3nc4c(cc3c2N)C(=O)CCC4)cc1 | 97.6% (inactive)
